Sampled rows, rich in hits. Any-hit rate of the full collection: about 6.1%.
D3 ag: activates the human D3 dopamine receptor; P35462; D3R DiscoveRx beta-arrestin cells, luminescence, 90 min; max activation, %; hit rate 0.58% among 410,000; in the data active = max activation above about 30%; note: 0% is about no effect
Target sequence (P35462 whole entry, looked up): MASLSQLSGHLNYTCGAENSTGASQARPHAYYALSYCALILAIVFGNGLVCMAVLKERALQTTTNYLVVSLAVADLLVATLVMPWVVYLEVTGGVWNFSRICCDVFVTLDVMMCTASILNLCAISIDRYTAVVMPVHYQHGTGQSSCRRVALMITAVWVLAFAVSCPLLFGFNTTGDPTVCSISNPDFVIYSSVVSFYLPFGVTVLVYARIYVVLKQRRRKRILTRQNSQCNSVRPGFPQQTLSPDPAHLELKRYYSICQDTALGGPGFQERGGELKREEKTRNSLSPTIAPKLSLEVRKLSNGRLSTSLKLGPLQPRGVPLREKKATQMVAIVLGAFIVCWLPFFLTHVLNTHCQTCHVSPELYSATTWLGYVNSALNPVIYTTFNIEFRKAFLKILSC
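Agonist-mode cell screen: cells plated at 1500/well and incubated overnight at 37 °C, then exposed to library compounds for 90 min at 37 °C. Detection reagent was added for 30–60 min at room temperature, and luminescence was read.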
D1 PAM: human D1 dopamine receptor positive modulation. P21728. potentiation, % at 10 µM. hit rate 0.036% among 360,000. HEK293 TREx D1 cells, calcium flux, dopamine EC20 potentiation. AID 504651; in the data active = potentiation above about 30%; note: 0% is about no effect
DRD3 antagonist: D3 dopamine receptor (human) antagonism; P35462; D3R cells, DiscoveRx beta-arrestin luminescence, antagonist mode; stronger effect = lower value; max response, negative = inhibition, %; hit rate 2.5% among 360,000; AID 652054; in the data active = max response below about -50%; note: % is set by controls: 0 for no effect and ±100 for the full control effect
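Cells expressing the human receptor were seeded at 1500 cells/well, incubated overnight at 37 degrees C in 5% CO2, then exposed to library compounds with dopamine controls for 90 minutes at 37 degrees C before luminescent detection.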
D1 antagonist: blocks dopamine activation of the human D1 receptor; HEK293 TREx D1 cells, calcium flux, dopamine EC80; stronger effect = lower value; activity change, negative = inhibition, % at 10 µM; hit rate 3.2% among 360,000; AID 504652; in the data active = activity change below about -30%; note: % is set by controls: 0 for no effect and ±100 for the full control effect
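Inducible Hek293 Trex D1 cells (tetracycline, overnight, 30 C). Calcium dye 30–90 min RT. Antagonist mode: EC80 dopamine added after 180 s compound read.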
D1 ag: activates the human D1 dopamine receptor; activation, % at 2 µM; HEK293 T-REx D1 cells, calcium flux, agonist mode; hit rate 1% among 360,000; P21728; in the data active = activation above about 30%; note: 0% is about no effect
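Tetracycline-induced HEK293 TREx D1 cells, force-coupled to calcium signalling, were dye-loaded with a no-wash calcium kit. Compound was pin-added after a 10 s baseline. Fluorescence was read kinetically at 1 cycle/s for 180 s, with calcium rises flagged as agonism.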
* = called active by the depositor; ? = inconclusive; . = no result shown.

SMILES | D3 ag | D1 PAM | DRD3 antagonist | D1 antagonist | D1 ag
CCc1nn(CC(=O)NCc2ccccc2Cl)c(=O)c2cc3ccccc3n12 | 9 | -5 | . | 0 | 1
CC1CCN(CCc2nc3cc(NS(=O)(=O)c4ccc(F)cc4)ccc3n2C)CC1 | 1 | -5 | -70* | -4 | 4
COc1ccc(N2CCN(C(=O)CCCNC(=O)Cn3cnc4sc(C)c(C)c4c3=O)CC2)cc1 | -19 | 6 | 15 | -42* | 1
COc1cc(NC(=O)Cn2ccn(-c3cc(C)cc(C)c3)c(=O)c2=O)cc(OC)c1 | 2 | -4 | . | -15 | 2
CC(=O)c1ccc(S(=O)(=O)N2CCN(C(=O)c3ccc(-n4nc(C)c(Cl)c4C)cc3)CC2)cc1 | 77* | -2 | 18 | 5 | 9
CN1C(=O)NC(c2ccc(C(F)(F)F)cc2)C2=C1CC(C)(C)CC2=O (centres undefined) | -3 | -1 | -14 | 8 | 32*
CN(C)CCNC(=O)c1cc2c(s1)-c1ccccc1OC2 | -13 | -8 | -81* | -53* | 122*
CC[C@]12c3[nH]c4cc(CCC(=O)N(C)C)ccc4c3CCN1C(=O)[C@@H](CC(=O)NCCc1ccccn1)C[C@@H]2C(=O)N1CCN(C(=O)C2CC2)CC1 | 8 | . | 15 | . | .
CN1CCN(c2nc(-c3ccccn3)nc3ccccc23)CC1 | 4 | -2 | -51* | 4 | 4
COc1ccc(OCC(=O)NCC(c2ccc(Cl)cc2)N2CCCCC2)cc1 (centres undefined) | -18 | 0 | . | 12 | 1
CCn1c(-c2ccc(F)cc2)n[nH]c1=S | -6 | 6 | -88* | 9 | 4
O=C(NNC(=O)c1ccccc1O)c1ccc(Cl)c(S(=O)(=O)N2CCc3ccccc32)c1 | 21 | 1 | 0 | -33* | 9
Cc1c(CCOC(=O)c2cc([N+](=O)[O-])cc([N+](=O)[O-])c2)sc[n+]1CCCCS(=O)(=O)[O-] | 0 | -3 | 5 | 3 | 3
CSCCC(NS(=O)(=O)c1cccs1)C(=O)Nc1ccc(C)c(Cl)c1 (centres undefined) | 1 | -4 | . | -39* | 6
Cc1ccccc1C(=O)NC1CCCN(Cc2ccccc2F)C1 (centres undefined) | 0 | -3 | 11 | 0 | 1
CCOC(=O)c1cn(-c2ccc([N+](=O)[O-])cc2)c2cc(Cl)c([N+](=O)[O-])cc2c1=O | -6 | -4 | 7 | -42* | 2
COc1ccccc1N1CCN(CC(=O)c2ccc3ccn(C(C)=O)c3c2)CC1 | -9 | . | ? | -76* | 1
COc1ccc(OCCCN(C)Cc2ccccc2)cc1 | -17 | -4 | 0 | -28 | 3
O=C(NCCS(=O)(=O)NCc1ccccc1)c1ccccc1 | 2 | -1 | -10 | 11 | 2
COc1ccc(NC(=O)c2oc3ccccc3c2NC(=O)COc2ccc(F)cc2)c(OC)c1 | -2 | 0 | . | 5 | 3
CC(C)N1CCc2c(sc(NC(=O)c3nc4ccccc4s3)c2C(N)=O)C1 | 6 | -6 | -19 | -11 | 2
O=c1oc2ccccc2c(Nc2cccc(O)c2)c1[N+](=O)[O-] | -3 | -5 | -81* | -15 | 0
O=C(Nc1cc(Cl)cc(Cl)c1)c1ccc(F)c(S(=O)(=O)NC2CCCCC2)c1 | -10 | 2 | . | -4 | 3
Cc1ccc(Cl)cc1N1CCN(C(=S)NCc2ccco2)CC1 | -11 | -9 | -28 | . | 1
CC(NCc1ccc(-c2ccccc2)cc1)C(O)c1ccccc1 (centres undefined) | -8 | -4 | 4 | 56 | 200*
SMILES | D3 ag | D1 PAM | DRD3 antagonist | D1 antagonist | D1 ag
O=C(NCCCN1CCN(c2cccc(Cl)c2)CC1)c1ccc2nc(Cc3ccccc3)oc2c1 | -7 | -5 | . | -33* | 18
COc1cc(/C=C/C(=O)CC(=O)/C=C/c2ccc(O)c(OC)c2)ccc1O | -12 | -2 | -3 | -59* | 334*
CCC1(C)N([O-])C(C)=C(c2ccccc2)[N+]1=O (centres undefined) | 3 | 0 | 14 | 1 | 0
CCOc1ccc(-c2noc(CSc3nnc(Cc4ccccc4)n3-c3cccc(C)c3)n2)cc1 | 1 | 1 | . | -4 | 38*
COC(=O)c1sccc1S(=O)(=O)NC(C)c1cnn(-c2ccc(OC)cc2)c1C (centres undefined) | -18 | 1 | 0 | -50* | 3
CC(NS(=O)(=O)c1ccc2[nH]c(=O)[nH]c2c1)c1ccc(F)cc1 (centres undefined) | -10 | . | ? | . | .
O=C(COc1ccccc1)OCc1cc(=O)n2nc(C3CC3)sc2n1 | 74* | -7 | . | -4 | 3
O=C(OCn1ncc(Br)c(Br)c1=O)c1ccc(F)cc1 | -13 | -3 | -83* | -3 | 4
CCc1cccc(CC)c1NC(=O)CCS(=O)(=O)c1ccc(Br)s1 | 0 | 0 | . | -3 | 6
COCCCNCCOCCSc1ccc(Cl)cc1 | -31 | 3 | -68* | -2 | 9
O=C(c1ccc(CS(=O)(=O)c2ccc(Br)cc2)o1)N1CCCC1 | 4 | . | -15 | -4 | 14
Cc1nnc(N2CCN(c3ccccc3F)CC2)c2c1nnn2Cc1ccccc1 | 5 | 1 | . | -6 | 3
N/C(=N\OC(=O)COc1ccc2ccccc2c1)c1ccccn1 | 1 | -5 | 9 | -53* | 7
O=C(c1ccco1)N1CCN(Cc2ccc(Br)cc2)CC1 | 33* | -4 | -2 | -16 | 2
Cc1nnsc1C(=O)N1CCCC(Nc2ccc(F)c(F)c2)C1 (centres undefined) | -3 | -4 | -16 | -16 | 2
Cc1ccc(OC(C)C(=O)Nc2ccccc2C(=O)N2CCOCC2)cc1 (centres undefined) | -3 | 3 | -7 | 1 | 1
Cc1cc(-c2ccc(F)cc2)nc2cc(C(N)=O)nn12 | -16 | 10 | -76* | -8 | 1
O=C(CN1C(=O)C2C3C=CC(C3)C2C1=O)OCC(=O)c1ccc(Br)cc1 (centres undefined) | -8 | -2 | -6 | -43* | 14
COc1cccc(NC(=O)c2ccc(-c3nc(COc4ccccc4)c(C)o3)cc2)c1 | 62* | -7 | . | -17 | 12
COc1ccc(CNC(=O)Cn2nc([N+](=O)[O-])cc2C)cc1 | 1 | -3 | -1 | 0 | 3
CC1(Oc2cccc(F)c2)CCN(Cc2ccc(-c3ccccc3)o2)C1 (centres undefined) | -19 | . | ? | . | .
CN(Cc1ccccc1F)C(=O)c1ccc2c(=O)n3c(nc2c1)CCC3 | -5 | -1 | -18 | 20 | 3
O=C(COC(=O)c1ccc(O)cc1)c1ccc(S(=O)(=O)N2CCCCC2)cc1 | -1 | -9 | -13 | -31* | 9
Cc1c(N=NC2=C(O)CC(C)(C)CC2=O)c(=O)n(-c2ccccc2)n1C | -45 | 6 | -63* | -6 | 3
CC(C)(C)C(=O)c1c(N)[nH]c(C(=O)c2ccccc2)c1-c1ccc(C(F)(F)F)cc1 | -8 | . | 0 | . | .

Screening data deposited in PubChem by National Center for Advancing Translational Sciences (NCATS).
